Several values for one entry are separate records, joined by “and”; a condition that tells them apart may be missing. Equal values may be shown once. Results filed as inconclusive are left out. Some compounds were tested as several samples or in several runs, with calls that do not always agree. Values without a mark were called inactive. Activity calls are given as the source filed them. The call rests on the fitted dose curve; in most records, active means well fitted cell-killing curve with a large enough effect in the repeat runs; inconclusive means weak or mixed curves, or effect the other way; inactive means flat fitted curve, though single readings scatter.
On the % scale 0 is the no-effect control and ±100 the full control effect; potency means the concentration at half of the fitted maximal effect.

The assay is described as follows: qHTS RealTime-Glo MT Cell Viability Assay in HEK293 cells - 40 hour (AID 1224874). Further: nearly all actives have a fitted effect of over 50% in size. The settings on record: RealTime-Glo luminescence; max response: stronger effect = lower value. From the text: U.S. Tox21 Program National Center for Advancing Translational Sciences [NCATS] NIH Chemical Genomics Center [NCGC] U.S. Environmental Protection Agency [EPA] National Institutes of Environmental Health Sciences [NIEHS] National Toxicology Program [NTP] U.S. Food and Drug Administration [FDA] Tox21 Assay Overview: Measure of cell viability is critical in the cell-base assay. Analysis of cell viability is necessary for the characterization of cell responses to cytotoxic drugs and environmental stress. A RealTime-Glo MT Cell Viability Assay to monitor cell viability in real time of continues cell culture during 40 hours of compound treatment was used to screen Tox21 10K library compounds in Hek293 cells. The RealTime-Glo MT Cell Viability Assay is a nonlytic, homogeneous, bioluminescent method to measure cell viability in real time using a simple, plate-based method. The assay involves adding NanoLuc luciferase and a cell-permeant prosubstrate to cells in culture. Viable cells reduce the proprietary prosubstrate to generate a substrate for NanoLuc luciferase. This substrate diffuses from cells into the surrounding culture medium, where it is rapidly used by the NanoLuc Enzyme to produce a luminescent signal. The signal correlates with the number of viable cells, making the assay well suited for cytotoxicity studies.
Tox21 Assay Protocol Summary: The mixture of Hek293 cell suspension and reagents were dispensed at 600cells/6 ul/well in 1536-well tissue culture treated black solid bottom plates using a Multidrop dispenser. After the assay plates were incubated at a 37 C/5% CO2 incubator for 5 hours, 23 nL of compounds dissolved in DMSO, positive and negative controls was transferred to the assay plate by a pintool work station. The plates were incubated at 37 C for 40 hours. The luminescence intensity were measured at 0h, 8h, 16h, 24h, 32h and 40h time points using ViewLux plate reader during compound treatment.
On the technique in general: In qHTS, concentration-response curves come from the screen itself.
Regarding `O=C1NC(=O)c2ccccc21`, the max response was 3.82% and -4.14% and 5.86%.
Turning to `CC(=O)NS(=O)(=O)c1ccc(N)cc1`, the max response was 9.67% and 1.24% and 4.39%.
Still for that read-out and setting: the result for `Cn1cc[nH]c1=S` reads -1.38% and 17.2% and 3.37%; that for `Nc1ccc(C(=O)O)cc1`, -12% and -18.6% and -17.3%; that for `NC(=O)NC1NC(=O)NC1=O` (stereo not given), 4.83% and -16.4% and 0.282%.
With `COc1c2occc2cc2ccc(=O)oc12`, the Potency was 21.9 µM (active) and the max response is -18.6%.
Regarding `O=NO`, the max response is 1.94% and 6.27% and -0.835%.
Turning to `NC(N)=NC(=O)c1nc(Cl)c(N)nc1N`, the max response was -9.86% and -7.01% and -5.97%.
On the same count and under the same terms, for `CCCCC(CC)COC(=O)/C=C/c1ccc(OC)cc1` (stereo not given) the value was -5.76% and 7.72% and 2.19%.
The same measure, in the same setting: the result for `C1N2CN3CN1CN(C2)C3` reads 5.73% and 6.94% and 0.249%; that for `O=C(O)c1cccc([N+](=O)[O-])c1`, -2.27% and 9.34% and 3.61%.
Same read-out and setting: for `NC(=O)c1cnccn1` the value was -0.816% and 11.3% and 0.0586%; for `CCCCCCCCCCCCCCCC(=O)O`, -14.7% and -1.54% and -1.33%.
`O=C(c1ccccc1)c1ccccc1`: the max response is -7.38% and -0.339% and 9.06%.
With `CCOc1ccc(NC(=O)CC(C)O)cc1` (stereo not given), the max response was -0.988% and -3.57% and -1.9%.
Same read-out and setting: the result for `OC(Cn1cncn1)(Cn1cncn1)c1ccc(F)cc1F` reads 7.44% and 0.305% and 5.93%; that for `CCCCOC(=O)CC(CC(=O)OCCCC)(OC(C)=O)C(=O)OCCCC`, -6.55% and -23.8% and -22.3%.
For `O=C(C1CCCCC1)N1CC(=O)N2CCc3ccccc3C2C1` (stereo not given), the max response was -18.7%.
On the same count and under the same terms, the result for `O=S(=O)(O)c1ccc2cc(O)ccc2c1` reads -0.603% [middle of 4 runs]; that for `O=c1cc[nH]c(=S)[nH]1`, 6.11% and 3.88% and 9.23%; that for `Cc1ccccc1C(OCCN(C)C)c1ccccc1` (stereo not given), -3.03% and -20.7% and -19.7%.
Turning to `C[C@]12C=CC(=O)C=C1CC[C@@H]1[C@@H]2[C@@H](O)C[C@@]2(C)[C@H]1CC[C@]2(O)C(=O)CO`, the max response is -4.22% and -3.97% and 0.449%.
On the same count and under the same terms, the result for `CC(C)[C@@H]1CC[C@@H](C)C[C@H]1O` reads 3.82% [middle of 5 runs]; that for `CC(O)C(=O)O` (stereo not given), 13.3% and 7.35% and 12.9%; that for `Nc1ccc(S(=O)(=O)c2ccc(N)cc2)cc1`, 3.77% and -13.4% and 9.1%.
For the molecule `O=C(O)c1cccnc1`, the max response is -0.0653% [middle of 4 runs].
On the same count and under the same terms, the result for `CC(C)(Oc1ccc(C2CC2(Cl)Cl)cc1)C(=O)O` (stereo not given) reads 2.51% and 10.4%; that for `CCCNC(=O)NS(=O)(=O)c1ccc(Cl)cc1`, 1.38% and -0.751% and 0.902%.
With `O=C(O)CCCCCCCC(=O)O`, the max response is 2.75% and 4.95% and 3.91%.
Same read-out and setting: for `O=c1ccc2ccccc2o1` the value was -0.397% and 6.44% and 2.9%; for `NC(N)=O`, 7.94% and 4.18% and 0.0917%; for `Cc1cc(=O)n(-c2ccccc2)n1C`, 5.11% and 3.11% and 1.5%.
Regarding `Nc1ccc(S(=O)(=O)Nc2nccs2)cc1`, the max response was 5.06% [middle of 4 runs].
Regarding `Cc1cc(=O)[nH]c(=S)[nH]1`, the max response is -0.127% and 3.69% and 0.841%.
`O=S(=O)(O)NC1CCCCC1`: the max response is 10.8% and 12.2% and -1.58%.
With `CCCC(O)C(CC)CO` (stereo not given), the max response is 0.318% and 1.14% and 0.567%.
In the case of `Cc1ccc(C)c(OCCCC(C)(C)C(=O)O)c1`, the max response is 7.5% and 19.4% and 5.2%.
On the same count and under the same terms, the result for `CC(O)CO` (stereo not given) reads -4.92% and 4.28% and 2.26%.
For `Nc1ccc(O)c(C(=O)O)c1`, the max response was 1.04% and -2.7% and 0.776%.

The record behind these values is PubChem BioAssay (Tox21).
